Experimental data taken from the supplement of paper PMC6411743.
± gives the standard deviation of the averaged measurements. About 6,200 targets were measured; listed, in parts, are those with the largest changes and a random draw of the rest.

Chain of UniProt Q16594 (Q16594 whole entry): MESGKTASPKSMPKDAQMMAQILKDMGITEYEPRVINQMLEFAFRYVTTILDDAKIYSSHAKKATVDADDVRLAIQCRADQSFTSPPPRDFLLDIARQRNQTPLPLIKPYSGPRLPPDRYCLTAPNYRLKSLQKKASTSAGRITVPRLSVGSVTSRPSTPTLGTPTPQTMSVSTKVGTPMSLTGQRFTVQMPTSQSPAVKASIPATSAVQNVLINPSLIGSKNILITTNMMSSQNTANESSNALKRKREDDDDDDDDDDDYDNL
Chain of UniProt Q969F1 (Q969F1 whole entry): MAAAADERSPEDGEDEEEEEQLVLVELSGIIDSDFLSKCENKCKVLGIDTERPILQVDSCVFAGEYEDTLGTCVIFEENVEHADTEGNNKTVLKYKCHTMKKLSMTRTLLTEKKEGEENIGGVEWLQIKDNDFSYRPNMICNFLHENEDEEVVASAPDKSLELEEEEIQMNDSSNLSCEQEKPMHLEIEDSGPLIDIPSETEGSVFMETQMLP
Chain of UniProt Q8WXI9 (Q8WXI9 whole entry): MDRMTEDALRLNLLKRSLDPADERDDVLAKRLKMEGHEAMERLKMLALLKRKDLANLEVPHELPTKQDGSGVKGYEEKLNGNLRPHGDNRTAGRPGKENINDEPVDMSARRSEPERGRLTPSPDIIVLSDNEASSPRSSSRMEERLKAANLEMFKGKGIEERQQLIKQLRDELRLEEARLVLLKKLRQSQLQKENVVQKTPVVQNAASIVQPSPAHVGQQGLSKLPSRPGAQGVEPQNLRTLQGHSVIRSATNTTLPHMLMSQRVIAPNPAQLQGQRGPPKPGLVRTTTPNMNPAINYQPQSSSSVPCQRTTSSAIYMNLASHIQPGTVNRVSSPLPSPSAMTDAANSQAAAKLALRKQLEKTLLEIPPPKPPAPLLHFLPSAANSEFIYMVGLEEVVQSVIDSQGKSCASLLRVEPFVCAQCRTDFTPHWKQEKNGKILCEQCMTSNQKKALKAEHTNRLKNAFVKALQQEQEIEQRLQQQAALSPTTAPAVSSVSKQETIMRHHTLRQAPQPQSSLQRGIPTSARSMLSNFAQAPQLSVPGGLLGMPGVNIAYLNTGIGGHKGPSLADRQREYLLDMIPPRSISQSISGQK
Chain of UniProt Q7L0J3 (Q7L0J3 whole entry): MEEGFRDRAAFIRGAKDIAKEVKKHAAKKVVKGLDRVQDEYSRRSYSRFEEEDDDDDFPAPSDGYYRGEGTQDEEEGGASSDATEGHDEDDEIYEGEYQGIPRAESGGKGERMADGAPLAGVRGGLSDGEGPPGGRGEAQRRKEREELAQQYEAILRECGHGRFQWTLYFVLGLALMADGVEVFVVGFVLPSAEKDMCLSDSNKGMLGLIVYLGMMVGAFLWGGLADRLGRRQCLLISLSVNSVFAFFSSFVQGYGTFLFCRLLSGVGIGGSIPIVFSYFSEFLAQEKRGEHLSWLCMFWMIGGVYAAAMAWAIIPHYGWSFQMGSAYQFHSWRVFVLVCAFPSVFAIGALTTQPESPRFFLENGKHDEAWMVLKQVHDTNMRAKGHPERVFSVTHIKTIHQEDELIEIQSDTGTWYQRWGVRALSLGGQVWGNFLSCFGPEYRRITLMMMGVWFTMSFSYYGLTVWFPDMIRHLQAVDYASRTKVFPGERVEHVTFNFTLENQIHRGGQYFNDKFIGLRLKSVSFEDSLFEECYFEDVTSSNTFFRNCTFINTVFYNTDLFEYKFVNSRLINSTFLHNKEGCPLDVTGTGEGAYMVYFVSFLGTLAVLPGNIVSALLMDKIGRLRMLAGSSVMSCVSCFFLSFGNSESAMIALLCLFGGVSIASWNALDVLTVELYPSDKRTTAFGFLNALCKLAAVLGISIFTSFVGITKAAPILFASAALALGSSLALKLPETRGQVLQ
Chain of UniProt Q8NI27 (Q8NI27 whole entry): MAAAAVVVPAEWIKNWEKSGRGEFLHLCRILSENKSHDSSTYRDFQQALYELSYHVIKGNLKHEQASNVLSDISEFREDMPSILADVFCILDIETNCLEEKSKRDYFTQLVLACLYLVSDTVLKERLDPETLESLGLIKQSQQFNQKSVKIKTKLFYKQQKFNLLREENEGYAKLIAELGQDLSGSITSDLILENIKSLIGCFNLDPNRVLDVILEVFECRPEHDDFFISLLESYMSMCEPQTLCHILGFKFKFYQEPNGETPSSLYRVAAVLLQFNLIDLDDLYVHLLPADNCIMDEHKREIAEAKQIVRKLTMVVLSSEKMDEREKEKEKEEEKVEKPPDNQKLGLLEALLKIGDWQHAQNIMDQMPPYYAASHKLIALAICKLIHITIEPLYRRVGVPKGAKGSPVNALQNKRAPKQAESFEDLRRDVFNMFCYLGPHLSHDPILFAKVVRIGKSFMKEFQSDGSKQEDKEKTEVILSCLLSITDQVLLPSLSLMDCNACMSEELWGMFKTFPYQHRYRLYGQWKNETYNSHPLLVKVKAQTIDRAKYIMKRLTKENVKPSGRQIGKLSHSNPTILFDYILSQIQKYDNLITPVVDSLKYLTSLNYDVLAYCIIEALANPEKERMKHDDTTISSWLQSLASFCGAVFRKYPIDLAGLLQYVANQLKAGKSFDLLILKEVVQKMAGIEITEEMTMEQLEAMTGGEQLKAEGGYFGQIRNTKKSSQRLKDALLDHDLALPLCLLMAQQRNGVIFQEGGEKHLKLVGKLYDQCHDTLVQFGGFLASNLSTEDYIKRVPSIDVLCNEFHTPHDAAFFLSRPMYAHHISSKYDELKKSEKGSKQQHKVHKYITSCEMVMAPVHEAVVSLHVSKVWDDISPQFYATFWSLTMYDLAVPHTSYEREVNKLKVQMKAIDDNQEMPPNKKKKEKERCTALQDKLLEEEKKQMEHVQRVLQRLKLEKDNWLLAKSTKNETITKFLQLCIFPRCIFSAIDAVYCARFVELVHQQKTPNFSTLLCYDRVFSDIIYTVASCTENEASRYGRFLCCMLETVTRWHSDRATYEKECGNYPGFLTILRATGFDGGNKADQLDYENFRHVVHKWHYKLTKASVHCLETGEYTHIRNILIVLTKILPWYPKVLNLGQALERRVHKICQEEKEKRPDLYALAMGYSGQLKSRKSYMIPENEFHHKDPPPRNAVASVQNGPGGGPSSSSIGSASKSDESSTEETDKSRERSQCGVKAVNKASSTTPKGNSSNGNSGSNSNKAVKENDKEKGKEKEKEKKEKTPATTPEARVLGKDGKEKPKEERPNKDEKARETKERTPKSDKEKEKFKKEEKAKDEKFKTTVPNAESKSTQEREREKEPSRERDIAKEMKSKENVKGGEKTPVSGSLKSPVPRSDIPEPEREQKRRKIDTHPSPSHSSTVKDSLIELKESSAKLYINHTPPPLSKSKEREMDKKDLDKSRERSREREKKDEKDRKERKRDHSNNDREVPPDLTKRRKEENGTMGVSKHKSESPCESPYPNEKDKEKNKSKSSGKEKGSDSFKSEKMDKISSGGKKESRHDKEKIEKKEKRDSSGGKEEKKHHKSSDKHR
Chain of UniProt Q8WZ82 (Q8WZ82 whole entry): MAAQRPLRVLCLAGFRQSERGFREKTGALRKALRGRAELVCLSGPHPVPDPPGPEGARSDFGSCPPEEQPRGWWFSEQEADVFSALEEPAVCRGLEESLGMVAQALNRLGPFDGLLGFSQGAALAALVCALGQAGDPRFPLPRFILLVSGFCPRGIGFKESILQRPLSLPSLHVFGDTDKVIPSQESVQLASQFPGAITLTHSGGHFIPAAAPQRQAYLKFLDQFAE
Chain of UniProt Q8IXQ5 (Q8IXQ5 whole entry): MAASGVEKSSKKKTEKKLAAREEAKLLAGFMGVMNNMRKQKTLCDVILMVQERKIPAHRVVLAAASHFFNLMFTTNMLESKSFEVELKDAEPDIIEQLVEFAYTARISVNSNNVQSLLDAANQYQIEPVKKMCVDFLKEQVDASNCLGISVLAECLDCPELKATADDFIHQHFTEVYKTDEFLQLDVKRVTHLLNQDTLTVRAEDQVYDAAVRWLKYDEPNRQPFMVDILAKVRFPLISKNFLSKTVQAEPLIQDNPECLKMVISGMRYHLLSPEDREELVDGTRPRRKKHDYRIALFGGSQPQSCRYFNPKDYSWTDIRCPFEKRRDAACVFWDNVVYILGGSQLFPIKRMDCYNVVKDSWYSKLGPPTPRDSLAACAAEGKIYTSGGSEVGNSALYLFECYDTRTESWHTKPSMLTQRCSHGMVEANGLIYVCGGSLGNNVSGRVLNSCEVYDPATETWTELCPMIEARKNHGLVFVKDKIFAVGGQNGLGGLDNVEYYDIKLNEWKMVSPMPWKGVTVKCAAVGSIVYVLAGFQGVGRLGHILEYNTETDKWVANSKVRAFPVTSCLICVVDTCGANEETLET
Chain of UniProt Q8IZ07 (Q8IZ07 whole entry): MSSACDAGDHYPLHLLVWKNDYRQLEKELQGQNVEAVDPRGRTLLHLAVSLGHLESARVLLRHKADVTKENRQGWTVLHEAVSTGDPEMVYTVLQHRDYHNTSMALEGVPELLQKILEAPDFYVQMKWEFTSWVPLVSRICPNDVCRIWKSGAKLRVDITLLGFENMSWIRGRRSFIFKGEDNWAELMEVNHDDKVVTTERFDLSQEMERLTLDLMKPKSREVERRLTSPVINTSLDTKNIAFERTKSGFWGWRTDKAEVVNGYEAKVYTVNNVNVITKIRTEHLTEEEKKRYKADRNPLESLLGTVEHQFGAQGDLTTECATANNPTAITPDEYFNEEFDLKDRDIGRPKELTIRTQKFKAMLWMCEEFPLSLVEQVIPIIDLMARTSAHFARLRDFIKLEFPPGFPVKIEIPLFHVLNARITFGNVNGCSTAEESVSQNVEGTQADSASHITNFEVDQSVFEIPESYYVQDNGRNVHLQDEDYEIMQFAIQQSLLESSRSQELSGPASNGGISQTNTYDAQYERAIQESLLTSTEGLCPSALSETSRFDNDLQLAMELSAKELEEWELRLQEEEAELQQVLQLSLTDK

These targets were tested with Nc1ncnc2c1ncn2[C@@H]1O[C@H](COP(=O)(O)OP(=O)(O)NP(=O)(O)O)[C@@H](O)[C@H]1O [adenylyl imidodiphosphate] (assay: NP40-soluble protein abundance relative to vehicle (solubility fold change) (ratio); higher = more soluble protein in presence of AMP-PNP). Conditions: concentration: 1mM.
Summary of the method: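 Crude Jurkat lysate, prepared by Dounce homogenisation, was exposed to eight concentrations from 0.1 to 10 mM for 10 min at room temperature and then 3 min at 37 °C. Solubilisation used 0.8% NP40 with benzonase for 60 min at 4 °C, followed by ultracentrifugation and TMT labelling of the supernatant for LC-MS/MS. After vsn normalisation of intensities, each value is the fold change against the detergent-processed vehicle within each replicate, across three independent experiments.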
Work on UniProt Q8TEQ0|Q8TEQ0-2 yielded an NP40-soluble protein abundance of 1.02 ± 0.035. UniProt Q14444|Q14444-2 was tested, and the NP40-soluble protein abundance was 1.12 ± 0.041. Target UniProt Q15056-2|Q15056 has an NP40-soluble protein abundance of 0.999 ± 0.037. In the case of TMED4 (UniProt Q7Z7H5), the NP40-soluble protein abundance is reported as 1.017 ± 0.0076. Work on IQGAP2 (UniProt Q13576) yielded an NP40-soluble protein abundance of 0.956 ± 0.027. For UniProt Q13825|Q13825-2, the NP40-soluble protein abundance was 0.995 ± 0.028. UniProt Q7L5Y1|Q7L5Y1-4|Q7L5Y1-5 showed an NP40-soluble protein abundance of 0.992 ± 0.03. For ABHD11 (UniProt Q8NFV4), the NP40-soluble protein abundance was 1.02 ± 0.035. For UniProt Q969T7|Q969T7-2, the NP40-soluble protein abundance was 0.981 ± 0.054. Target ANKRD13A (UniProt Q8IZ07) has an NP40-soluble protein abundance of 0.985 ± 0.017. Target TAF9 (UniProt Q16594) has an NP40-soluble protein abundance of 1.009 ± 0.0054. For UniProt Q93074-2, the NP40-soluble protein abundance was 1.01 ± 0.032. With UniProt Q6UN15|Q6UN15-3 the NP40-soluble protein abundance was 1.03 ± 0.024. With GTF3C6 (UniProt Q969F1) the NP40-soluble protein abundance was 1.04 ± 0.045. GATAD2B (UniProt Q8WXI9) showed an NP40-soluble protein abundance of 1.01 ± 0.014. Work on UniProt Q8IYB5-2|Q8IYB5-3 yielded an NP40-soluble protein abundance of 0.988 ± 0.028. Work on UniProt Q6P6C2|Q6P6C2-1 yielded an NP40-soluble protein abundance of 1.15 ± 0.065. UniProt Q7L5N7|A0A087X0A3|Q7L5N7-2 gave an NP40-soluble protein abundance of 0.987 ± 0.031. Target PPWD1 (UniProt Q96BP3) has an NP40-soluble protein abundance of 0.984 ± 0.013. For “UniProt Q5M775|Q5M775-2|Q5M775-3|Q5M775-4|Q5M775-5”, the NP40-soluble protein abundance was 0.945 ± 0.062. Work on OVCA2 (UniProt Q8WZ82) yielded an NP40-soluble protein abundance of 1.01 ± 0.018. For UniProt Q7L0J3|Q7L0J3-2, the NP40-soluble protein abundance was 1 ± 0.032. For URB2 (UniProt Q14146), the NP40-soluble protein abundance was 0.971 ± 0.018. Work on MDC1 (UniProt Q14676) yielded an NP40-soluble protein abundance of 1.13 ± 0.032. CBLL1 (UniProt Q75N03) showed an NP40-soluble protein abundance of 1 ± 0.01. In the case of UniProt Q684P5-2|Q684P5-3|Q684P5, the NP40-soluble protein abundance is reported as 1 ± 0.035. In the case of UniProt Q8WWW0|Q8WWW0-2, the NP40-soluble protein abundance is reported as 0.9981 ± 0.0063. For ERCC6L (UniProt Q2NKX8), the NP40-soluble protein abundance was 0.998 ± 0.022. For CCDC6 (UniProt Q16204), the NP40-soluble protein abundance was 0.993 ± 0.023. With UniProt Q15365 the NP40-soluble protein abundance was 1.031 ± 0.0057. USP34 (UniProt Q70CQ2) gave an NP40-soluble protein abundance of 0.958 ± 0.032. UniProt Q71F23 showed an NP40-soluble protein abundance of 1.05 ± 0.028. Target RHOT2 (UniProt Q8IXI1) has an NP40-soluble protein abundance of 1.02 ± 0.021. With THOC2 (UniProt Q8NI27) the NP40-soluble protein abundance was 1.36 ± 0.16. UniProt Q8IXQ5|Q8IXQ5-2|Q8IXQ5-5 gave an NP40-soluble protein abundance of 0.984 ± 0.042. With UniProt Q8WUB8|Q8WUB8-2|Q8WUB8-3|S5FZ81 the NP40-soluble protein abundance was 1.01 ± 0.045.

Same assay, conditions: concentration: 2mM
Target UniProt Q8TEQ0|Q8TEQ0-2 has an NP40-soluble protein abundance of 1.03 ± 0.047. Work on UniProt Q14444|Q14444-2 yielded an NP40-soluble protein abundance of 1.22 ± 0.17. UniProt Q15056-2|Q15056 showed an NP40-soluble protein abundance of 1.03 ± 0.035. TMED4 (UniProt Q7Z7H5) was tested, and the NP40-soluble protein abundance was 0.973 ± 0.026. IQGAP2 (UniProt Q13576) gave an NP40-soluble protein abundance of 0.935 ± 0.022. In the case of UniProt Q13825|Q13825-2, the NP40-soluble protein abundance is reported as 1.02 ± 0.025. In the case of UniProt Q7L5Y1|Q7L5Y1-4|Q7L5Y1-5, the NP40-soluble protein abundance is reported as 1 ± 0.016. Work on ABHD11 (UniProt Q8NFV4) yielded an NP40-soluble protein abundance of 1.046 ± 0.0096. In the case of UniProt Q969T7|Q969T7-2, the NP40-soluble protein abundance is reported as 0.95 ± 0.043. Target ANKRD13A (UniProt Q8IZ07) has an NP40-soluble protein abundance of 0.981 ± 0.013. Target TAF9 (UniProt Q16594) has an NP40-soluble protein abundance of 1.04 ± 0.02. UniProt Q93074-2 was tested, and the NP40-soluble protein abundance was 1 ± 0.028. UniProt Q6UN15|Q6UN15-3 was tested, and the NP40-soluble protein abundance was 1.11 ± 0.062. GTF3C6 (UniProt Q969F1) gave an NP40-soluble protein abundance of 1.07 ± 0.042. For GATAD2B (UniProt Q8WXI9), the NP40-soluble protein abundance was 1.06 ± 0.046. Work on UniProt Q8IYB5-2|Q8IYB5-3 yielded an NP40-soluble protein abundance of 0.986 ± 0.011. UniProt Q6P6C2|Q6P6C2-1 showed an NP40-soluble protein abundance of 1.17 ± 0.036. With UniProt Q7L5N7|A0A087X0A3|Q7L5N7-2 the NP40-soluble protein abundance was 0.966 ± 0.051. PPWD1 (UniProt Q96BP3) was tested, and the NP40-soluble protein abundance was 0.933 ± 0.087. “UniProt Q5M775|Q5M775-2|Q5M775-3|Q5M775-4|Q5M775-5” showed an NP40-soluble protein abundance of 0.89 ± 0.032. OVCA2 (UniProt Q8WZ82) was tested, and the NP40-soluble protein abundance was 0.992 ± 0.052. Work on UniProt Q7L0J3|Q7L0J3-2 yielded an NP40-soluble protein abundance of 1.05 ± 0.072. Target URB2 (UniProt Q14146) has an NP40-soluble protein abundance of 0.9722 ± 0.0054. With MDC1 (UniProt Q14676) the NP40-soluble protein abundance was 1.31 ± 0.086. Target CBLL1 (UniProt Q75N03) has an NP40-soluble protein abundance of 1.04 ± 0.022. In the case of UniProt Q684P5-2|Q684P5-3|Q684P5, the NP40-soluble protein abundance is reported as 1 ± 0.024. In the case of UniProt Q8WWW0|Q8WWW0-2, the NP40-soluble protein abundance is reported as 0.996 ± 0.033. With ERCC6L (UniProt Q2NKX8) the NP40-soluble protein abundance was 1.01 ± 0.036. Target CCDC6 (UniProt Q16204) has an NP40-soluble protein abundance of 1.06 ± 0.037. Work on UniProt Q15365 yielded an NP40-soluble protein abundance of 1.04 ± 0.038. USP34 (UniProt Q70CQ2) showed an NP40-soluble protein abundance of 0.925 ± 0.044. Target UniProt Q71F23 has an NP40-soluble protein abundance of 1.07 ± 0.034. RHOT2 (UniProt Q8IXI1) gave an NP40-soluble protein abundance of 1 ± 0.073. In the case of THOC2 (UniProt Q8NI27), the NP40-soluble protein abundance is reported as 1.46 ± 0.2. UniProt Q8IXQ5|Q8IXQ5-2|Q8IXQ5-5 was tested, and the NP40-soluble protein abundance was 0.979 ± 0.018. With UniProt Q8WUB8|Q8WUB8-2|Q8WUB8-3|S5FZ81 the NP40-soluble protein abundance was 1.04 ± 0.034.
